In the supplement of paper PMC5641865, “A screen for kinase inhibitors identifies antimicrobial imidazopyridine aminofurazans as specific inhibitors of the Listeria monocytogenes PASTA kinase PrkA” (The Journal of Biological Chemistry, 2017):
± gives the standard deviation of the averaged measurements.

Each molecule was assayed on Listeria monocytogenes 10403S (assay: growth inhibition relative to ceftriaxone-alone control; higher = stronger potentiation of ceftriaxone growth inhibition). Conditions: 10 µM; ceftriaxone 1 ug/ml; 12 h.
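Note: End-point A600 read in BHI broth at 37 °C with 2% DMSO, inhibition computed as (1 − OD with compound plus ceftriaxone ÷ OD with ceftriaxone only) × 100.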

Compared with `CCC[C@H](NC(=O)/C(C#N)=C/c1cccc(Br)n1)c1ccccc1`, `N#C/C(=C\c1ccc(O)c(O)c1)C(=O)NCc1ccccc1` is lower in growth inhibition: 99.32 ± 0.54% for the first, 28.7 ± 25% for the second.

First: COc1cc2c(Oc3ccc(NC(=O)C4(C(=O)Nc5ccc(F)cc5)CC4)cc3F)ccnc2cc1OCCCN1CCOCC1
Second: N#CCNC(=O)c1ccc(-c2ccnc(Nc3ccc(N4CCOCC4)cc3)n2)cc1
The growth inhibition of the first is higher: 80.2 ± 4.3% for the first, 33 ± 13% for the second.

First: Nc1nonc1-c1nc2cnccc2n1C1CCCCC1
Second: CCn1c(-c2nonc2N)nc2ccc(F)cc21
The growth inhibition of the first is higher: 12.4 ± 3.9% for the first, -0.804 ± 2.6% for the second.

First: CN(c1ccc(NC(=O)Nc2c(Cl)cccc2Cl)cc1)c1ccnc(Nc2cccc(CS(C)(=O)=O)c2)n1
Second: Nc1ncnc2occ(-c3ccc(NC(=O)Nc4cccc(C(F)(F)F)c4)cc3)c12
The growth inhibition of the first is higher: -2.91 ± 0.88% for the first, -12.9 ± 3.5% for the second.

`Cc1cnc(Nc2ccc(OCCN3CCCC3)cc2)nc1Nc1cccc(S(=O)(=O)NC(C)(C)C)c1` and `Cc1nc(Nc2ncc(C(=O)Nc3c(C)cccc3Cl)s2)cc(N2CCN(CCO)CC2)n1` are within error of each other in growth inhibition: 39 ± 15% for the first, 32 ± 20% for the second.

Compared with `CCc1nccc2c1nc(-c1nonc1N)n2CC`, `CC(C)n1nc(-c2ccc3oc(N)nc3c2)c2c(N)ncnc21` is higher in growth inhibition: -8.48 ± 4.8% for the first, -0.352 ± 1.4% for the second.

`O=C(Nc1n[nH]c2cc(-c3ccccc3)ccc12)C1CC1` and `CN1CCC(C(=O)Nc2n[nH]c3nc(-c4ccc(O)cc4)c(Br)cc23)CC1` are within error of each other in growth inhibition: 4.09 ± 0.32% for the first, -3.78 ± 12% for the second.

Going from `NS(=O)(=O)c1ccc(Nc2cc(-c3cccc(O)c3)n[nH]2)cc1` to `NS(=O)(=O)c1ccc(N/N=C2\C(=O)Nc3ccc(-c4cnco4)cc32)cc1`, the growth inhibition falls from 10.9 ± 3.9% to 0.00978 ± 0.57%.

First: COc1ccc(COc2ccc(Cc3cnc(N)nc3N)cc2OC)cc1
Second: Fc1cccc(COc2ccc(Nc3ncnc4sc(-c5ccco5)cc34)cc2Cl)c1
The growth inhibition of the first is higher: 63.8 ± 9.7% for the first, 6.89 ± 3.7% for the second.

Compared with `ON=C1CCc2cc(-c3nc(C4CCNCC4)[nH]c3-c3ccncc3)ccc21`, `O=C1NC(=O)/C(=C/c2ccc3nccc(-c4ccncc4)c3c2)S1` is higher in growth inhibition: 7.4 ± 4.8% for the first, 19.4 ± 3.5% for the second.

First: Nc1cc(C(F)(F)F)c(-c2cc(N3CCOCC3)nc(N3CCOCC3)n2)cn1
Second: Cc1ccc2c(-c3ccnc(Nc4ccc5c(c4)OCCO5)n3)c(-c3ccc(C(F)(F)F)cc3)nn2n1
The growth inhibition of the first is higher: 47 ± 35% for the first, -1.85 ± 0.84% for the second.

`O=C1Nc2ccc(I)cc2C1=Cc1cc(Br)c(O)c(Br)c1` and `O=c1c(O)c(-c2ccc(O)c(O)c2)oc2cc(O)cc(O)c12` [Quercetin (Sophoretin)] are within error of each other in growth inhibition: 36.9 ± 6% for the first, 20.4 ± 13% for the second.

`CO[C@H]1C[C@@H]2CC[C@@H](C)[C@@](O)(O2)C(=O)C(=O)N2CCCC[C@H]2C(=O)O[C@H]([C@H](C)C[C@@H]2CC[C@@H](OC(=O)C(C)(CO)CO)[C@H](OC)C2)CC(=O)[C@H](C)/C=C(\C)[C@@H](O)[C@@H](OC)C(=O)[C@H](C)C[C@H](C)/C=C/C=C/C=C/1C` [Temsirolimus (Torisel)] and `COc1ccc2c(Oc3ccc(NC(=O)c4c(C)n(CC(C)(C)O)n(-c5ccccc5)c4=O)nc3)ccnc2c1` are within error of each other in growth inhibition: 19.8 ± 59% for the first, 28.9 ± 13% for the second.

First: Cc1ccc(NC(=O)c2ccoc2)cc1-c1ccc(C(=O)NCC2CC2)cc1
Second: CC(C)c1ccc(-c2cc(-c3c[nH]nc3-c3ccccn3)ccn2)cc1
The growth inhibition of the first is higher: 16.8 ± 3.1% for the first, -6.81 ± 3% for the second.

`CCCCOc1c(C(=O)c2c(F)cc(C)cc2F)c[nH]c2nncc1-2` and `CCCN1CCC(c2ccc(Nc3nc(Nc4cc(F)ccc4C(N)=O)c4cc[nH]c4n3)c(OC)c2)CC1` are within error of each other in growth inhibition: -6.78 ± 8.6% for the first, -8.21 ± 4.5% for the second.

Compared with `O=c1sn(-c2cccc3ccccc23)c(=O)n1Cc1ccccc1` [Tideglusib], `Cc1ccc2c(-c3ccnc(Nc4cccc(C(F)(F)F)c4)n3)c(-c3ccccc3)nn2n1` is lower in growth inhibition: 89.5 ± 12% for the first, -3.53 ± 4.7% for the second.

`Cn1cc(-c2ccc3nnc(C(F)(F)c4ccc5ncccc5c4)n3n2)cn1` and `COc1ccc2cc(-c3c(-c4ccncc4)nc(-c4ccc([S+](C)[O-])cc4)n3C)ccc2c1` (centres undefined) are within error of each other in growth inhibition: 17.1 ± 33% for the first, 12 ± 0.7% for the second.

`CCc1cc(Nc2nccc(-c3c(-c4ccc(OC)c(C(=O)Nc5c(F)cccc5F)c4)nc4ccccn34)n2)c(OC)cc1N1CCC(N2CCN(S(C)(=O)=O)CC2)CC1` and `CCN1CCN(c2ccc(Nc3cc(N(C)C(=O)Nc4c(Cl)c(OC)cc(OC)c4Cl)ncn3)cc2)CC1` are within error of each other in growth inhibition: 24.5 ± 8% for the first, 12.2 ± 5.4% for the second.

Compared with `CCCN(CCS(C)(=O)=O)Cc1ccc(-c2ccc3ncnc(Nc4ccc(OCc5cccc(F)c5)c(Cl)c4)c3c2)o1`, `CN1CCN(Cc2ccc(-c3cc4ncnc(Nc5ccc(OCc6cccc(F)c6)c(Cl)c5)c4s3)o2)CC1` is higher in growth inhibition: -7.09 ± 4.2% for the first, 3 ± 2.7% for the second.

For `Cc1cc(O)cc(C)c1/C=C/c1cncc(C(=O)N(C)C)c1`, the growth inhibition was -3.75 ± 3.3%.
